Assay results: the supplement of paper PMC12340641

Tested on: HEK293FT dCK*-IKZF1
Test: relative growth recovery (pomalidomide 10 uM = 100%, DMSO = 0%); higher = more growth rescue (IKZF1 fusion degradation)
Conditions: compound concentration: 5 uM; AraC concentration: 0.3 uM; overnight pretreatment + 4 days AraC
Summary of the method: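 HEK293FT cells stably expressing a dCK*-IKZF1 fusion (300/well, 384-well) received 5 μM compound 2 h after seeding. After overnight at 37 °C they received a nucleoside suicide substrate at 0.3 μM plus medium for 4 days. On day 5, Hoechst 33342-stained nuclei were counted by whole-well imaging. Growth recovery was normalised per plate to a reference degrader (100%) and vehicle (0%); values are means of duplicates run on different days.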

| SMILES | relative growth recovery [%] |
| --- | --- |
| ClC(C=C3)=C(Cl)C=[C@@]3[C@H]2C1=CC=CC=C1[C@H](NC)C2 [indatraline] | -3.33 |
| O=c1[nH]c2ccccc2n1C1CCN(CCCC(c2ccc(F)cc2)c2ccc(F)cc2)CC1 [Pimozide] | -1.04 |
| CC(C)C[C@H](NC(=O)[C@@H](O)[C@H](N)Cc1ccccc1)C(=O)NCCOCCOCCOCC(=O)O[C@H]1CC[C@H]2[C@@H]3CC[C@H]4CC(=O)CC[C@]4(C)[C@H]3CC[C@]12C.O=C(O)C(F)(F)F [PROTAC AR Degrader-4 (TFA)] | 8.26 |
| Oc1c(I)cc(I)cc1I | 2.79 |
| c1ccc(CCCN2CCN(CCOC(c3ccccc3)c3ccccc3)CC2)cc1 | 3.4 |
| c1ccc2c(c1)Sc1ccccc1N2CC1CN2CCC1CC2 (stereo not given) [levomequitazine] | 0.35 |
| C(=C\c1ccccc1)/CN1CCN(CCOC(c2ccccc2)c2ccccc2)CC1 | 0.86 |
| C[C@H]1O[C@@H](O[C@H]2[C@@H](O)C[C@H](O[C@H]3[C@@H](O)C[C@H](O[C@H]4CC[C@@]5(C)[C@H](CC[C@@H]6[C@@H]5C[C@@H](O)[C@]5(C)C(c7coc(O)c7)CC[C@]65O)C4)O[C@@H]3C)O[C@@H]2C)C[C@H](O)[C@@H]1O (stereo not given in full) [Digoxin] | -12.6 |
| O=c1[nH]c2ccccc2n1C1CCN(CCCC(c2ccc(F)cc2)c2ccc(F)cc2)CC1 | 5.47 |
| C=C1[C@@H](C)[C@H]2[C@H](Cc3ccccc3)NC(=O)[C@]23OC(=O)/C=C/[C@H](O)CCC[C@@H](C)C/C=C/[C@H]3[C@@H]1O [Cytochalasin B] | -8.39 |
